The values that follow come from PubChem BioAssay (EPA / NIEHS).

Assay [1] is described as follows: BSK_3C_uPAR: BioMAP Diversity Plus: 3C Assay for Urokinase-type plasminogen activator receptor (uPAR) Biomarker Activity (AID 2282998). Particulars: BioMAP 3C HUVEC, uPAR biomarker ELISA; actives raise or lower the signal. Put shortly: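 Human umbilical vein endothelial primary cells were exposed to test chemical for 24 h. Cell-surface uPAR was then quantified by ELISA, and responses were fitted bidirectionally against DMSO as negative control and baseline.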
On the technique in general: ELISA stands for enzyme-linked immunosorbent assay.

The nature of assay [2]: BSK_3C_VCAM1: BioMAP Diversity Plus: 3C Assay for Vascular cell adhesion molecule 1 (VCAM1) Biomarker Activity (AID 2282999). The note with it: BioMAP 3C HUVEC, VCAM1 ELISA, cytokine-stimulated; actives raise or lower the signal. In a few lines:
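HUVEC primary cells, 24 h compound exposure; VCAM-1 by ELISA; gain/loss of signal fitted bidirectionally vs DMSO baseline.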

Assay [3] in a line: BSK_4H_Eotaxin3: BioMAP Diversity Plus: 4H Assay for Eotaxin 3 Biomarker Activity (AID 2283000). Particulars: primary human endothelial cells (HUVEC); actives raise or lower the signal. Put shortly: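 ELISA quantitation of CCL26 (Eotaxin-3) protein from chemically dosed human vascular endothelial cells at 24 h; increases and decreases both scored relative to DMSO-treated baseline.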

Read-out in assay [4]: Interleukin-1 alpha (IL1a), IL1A (gene 3552)
Description: BSK_BE3C_IL1a: BioMAP Diversity Plus: BE3C Assay for Interleukin-1 alpha (IL1a) Biomarker Activity (AID 2283016). The note with it: primary human bronchial epithelial cells; actives raise or lower the signal. In a few lines: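 ELISA read-out of IL-1a from human lung bronchial epithelial primary cells, 24 h post-dose. Gain or loss of signal fitted relative to DMSO negative control.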

Read-out in assay [5]: Monocyte Chemoattractant Protein-1 (MCP1), CCL2 (gene 6347)
The assay can be described thus: BSK_4H_MCP1: BioMAP Diversity Plus: 4H Assay for Monocyte Chemoattractant Protein-1 (MCP1) Biomarker Activity (AID 2283018). The note with it: primary human endothelial cells (HUVEC); actives raise or lower the signal. Put shortly: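 HUVEC primary cells, 24 h post-dose, MCP-1 by ELISA. Gain or loss of signal fitted bidirectionally vs DMSO baseline. Cytotoxicity: SRB stain (0.1% after 10% TCA fixation), read 560 nm, parallel cultures.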

Read-out in assay [6]: Monokine induced gamma interferon (MIG), CXCL9 (gene 4283)
Description: BSK_3C_MIG: BioMAP Diversity Plus: 3C Assay for Monokine induced gamma interferon (MIG) Biomarker Activity (AID 2283021).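 On AC50: MIG protein level measured by immunoassay in the treated endothelial cultures.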 The note with it: primary human endothelial cells (HUVEC); actives raise or lower the signal. Put shortly: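 HUVEC, 3C system; 24 h chemical exposure; MIG by ELISA; bidirectional fit vs DMSO baseline.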

Assay [7] can be described thus: BSK_3C_SRB: Viability Assessment in the BioMAP Diversity Plus: 3C Assay (AID 2283023).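 Further: fitted both ways against DMSO so a hit may be signal rise or drop.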 The note with it: primary human endothelial cells (HUVEC). In a few lines: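 Overt cytotoxicity is gauged in parallel confluent HUVEC cultures by SRB total-protein staining at the time of biomarker measurement, 24 h after dosing. Gain or loss of signal is fitted versus DMSO.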
Assay [8] can be described thus: BSK_4H_SRB: Viability Assessment in the BioMAP Diversity Plus: 4H Assay (AID 2283027).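 Further: cells exposed to compound for 24 h before staining.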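 On AC50: curves fitted both ways versus DMSO so AC50 may be loss or gain.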 Particulars: primary human endothelial cells (HUVEC). In a few lines:
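HUVEC, 24 h post-dose; 10% TCA fix, 0.1% SRB stain, A560 nm. Total protein = overt cytotoxicity, parallel to biomarker read. Bidirectional fit vs DMSO baseline.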

Assay [9] can be described thus: BSK_BE3C_SRB: Viability Assessment in the BioMAP Diversity Plus: BE3C Assay (AID 2283028).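 On AC50: fitted both ways so AC50 may mark signal gain or loss versus DMSO.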 The note with it: primary human bronchial epithelial cells. Put shortly: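 SRB total-protein staining (0.1%, after TCA fixation) of chemically dosed human bronchial epithelial primary cells at 24 h; DMSO serves as the negative control for bidirectional curve fitting.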
Read-out in assay [10]: Monokine induced gamma interferon (MIG), CXCL9 (gene 4283)
Description: BSK_BE3C_MIG: BioMAP Diversity Plus: BE3C Assay for Monokine induced gamma interferon (MIG) Biomarker Activity (AID 2283035).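 On outcome: MIG protein measured by ELISA in BE3C cultures after 24 h of dosing.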 The note with it: primary human bronchial epithelial cells; actives raise or lower the signal. Put shortly:
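Dose cells (human primary bronchial epithelial), incubate 24 h, quantify MIG by ELISA, then fit concentration–response in both directions relative to DMSO control.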

Read-out in assay [11]: Plasminogen activator inhibitor-1 (PAI1), SERPINE1 (gene 5054)
Description: BSK_BE3C_PAI1: BioMAP Diversity Plus: BE3C Assay for Plasminogen activator inhibitor-1 (PAI1) Biomarker Activity (AID 2283037). The note with it: primary human bronchial epithelial cells; actives raise or lower the signal. In a few lines:
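ELISA read-out of PAI-1 from human bronchial epithelial primary cells, 24 h post-dosing; bidirectional curve fit vs DMSO baseline, gain or loss of signal scored.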

Read-out in assay [12]: Tissue plasminogen activator (tPA), PLAT (gene 5327)
The assay can be described thus: BSK_BE3C_tPA: BioMAP Diversity Plus: BE3C Assay for Tissue plasminogen activator (tPA) Biomarker Activity (AID 2283041).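 On outcome: tPA level quantified by ELISA one day after compound addition.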 Particulars: primary human bronchial epithelial cells; actives raise or lower the signal. Put shortly:
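ELISA read-out of tPA on human primary bronchial epithelial cells, 24 h post-dosing; bidirectional fit vs DMSO negative control/baseline.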

Read-out in assay [13]: Macrophage colony-stimulating factor (MCSF), CSF1 (gene 1435)
Description: BSK_LPS_MCSF: BioMAP Diversity Plus: LPS Assay for Macrophage colony-stimulating factor (MCSF) Biomarker Activity (AID 2283083). The note with it: primary human HUVEC with PBMC; actives raise or lower the signal. Put shortly:
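Bidirectional fit versus DMSO of ELISA-measured M-CSF in co-cultured human umbilical vein endothelial cells and PBMC, sampled 24 h after dosing.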

Read-out in a further assay: CD69, CD69 (gene 969)
The assay can be described thus: BSK_SAg_CD69: BioMAP Diversity Plus: SAg Assay for CD69 Biomarker Activity (AID 2283089).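 On AC50: cell surface CD69 protein quantified by ELISA with fluorescence detection.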 Particulars: primary human HUVEC with PBMC; actives raise or lower the signal. In a few lines: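 Endothelial/PBMC co-culture; chemical added; 24 h incubation; CD69 ELISA with fluorescence detection; bidirectional fit vs DMSO.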

Assay [14] can be described thus: ATG_TGFb_CIS: Attagene CIS-FACTORIAL HepG2 Assay for human Transforming Growth Factor (TGF) (AID 2282967). The note with it: HepG2 Attagene CIS TGFb reporter, mRNA transcription; actives raise or lower the signal. Put shortly:
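HepG2 cells transiently transfected with cis-promoter-driven multiplexed reporter units; 24 h compound exposure. Reporter mRNA measured by RT-PCR, 6-FAM labeling, HpaI digestion and capillary electrophoresis; bidirectional fit versus DMSO baseline.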

A short description of assay [15]: ATG_VDRE_CIS: Attagene CIS-FACTORIAL HepG2 Assay for human Vitamin D Receptor Element (VDRE) (AID 2282968). The note with it: HepG2 VDRE cis-reporter transcription, actives raise or lower the signal. Put shortly:
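Transient MRTU transfection of HepG2, 24 h compound exposure. Readout: reporter transcripts via RT-PCR and capillary electrophoresis, fluorescence. Bidirectional fit vs DMSO.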

Assay [16] in a line: ATG_M_06_TRANS: Attagene TRANS-FACTORIAL HepG2 Assay for M06 Transcription Factor (Internal Marker) (AID 2282983; active means hit-call score of the fitted dose curve at least 0.9, where 1 is the maximum). The note with it: HepG2 Attagene TRANS M06 internal marker reporter. In a few lines:
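Multi-reporter-transfected HepG2, 24 h treatment; reporter transcripts quantified via RT-PCR, primer-extension labelling and CE. DMSO-normalized gain-of-signal fit.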

The target of assay [17] is human Peroxisome Proliferator-activated Receptor alpha (PPARa), PPARA (gene 5465) (UniProt Q07869). Description: ATG_PPARa_TRANS: Attagene TRANS-FACTORIAL HepG2 Assay for human Peroxisome Proliferator-activated Receptor alpha (PPARa) (AID 2283001; active means hit-call score of the fitted dose curve at least 0.9, where 1 is the maximum). Put shortly:
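Transient HepG2 transfection, GAL4-UAS reporters, NR-Gal4 chimeras; 24 h compound exposure. Readout: reporter transcripts by RT-PCR, 6-FAM primer extension, HpaI digest, capillary electrophoresis. Positive direction vs DMSO baseline.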

For assay [18], the target named is Hepatocyte nuclear factor 6 (Homo sapiens) (UniProt Q9UBC0). The assay can be described thus: ATG_HNF6_CIS: Attagene CIS-FACTORIAL HepG2 Assay for human Hepatocyte Nuclear Factor 6 (HNF6) (AID 2282952). The note with it: HepG2 Attagene cis-factorial HNF6 reporter transcription; actives raise or lower the signal. In a few lines:
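Twenty-four-hour chemical treatment of reporter-transfected HepG2 cells precedes RNA isolation, DNase-treated reverse transcription and PCR of reporter sequences. Labelled fragments are sized by capillary electrophoresis and fitted bidirectionally versus DMSO.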

Assay [19] addresses Retinoic acid receptor RXR-alpha (Homo sapiens) (UniProt P19793). Description: ATG_RXRa_TRANS: Attagene TRANS-FACTORIAL HepG2 Assay for human Retinoid X Receptor alpha (RXRa) (AID 2283012; active means hit-call score of the fitted dose curve at least 0.9, where 1 is the maximum). In a few lines:
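Read-out: fluorescent reporter-transcript fragments quantified by capillary electrophoresis after RT-PCR. Transiently transfected HepG2 cells carrying GAL4-UAS reporters and NR-GAL4 chimeras were exposed to chemical for 24 h; activity scored as increase over DMSO.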

Where “and” joins values, the source holds several entries; their conditions need not be identical. Identical values can stand only once. Records with an inconclusive call do not appear. The source holds several records for some structures; these can differ, active in one and inactive in another. Calls of active or inactive are those of the source. How the source made its calls, unless noted: active means hit-call score of the fitted dose curve at least 0.9, where 1 is the maximum; inactive means score below 0.9.

human Peroxisome Proliferator-activated Receptor alpha (PPARa), PPARA (gene 5465), sequence (Q07869 whole entry, looked up, the tested form may be a part): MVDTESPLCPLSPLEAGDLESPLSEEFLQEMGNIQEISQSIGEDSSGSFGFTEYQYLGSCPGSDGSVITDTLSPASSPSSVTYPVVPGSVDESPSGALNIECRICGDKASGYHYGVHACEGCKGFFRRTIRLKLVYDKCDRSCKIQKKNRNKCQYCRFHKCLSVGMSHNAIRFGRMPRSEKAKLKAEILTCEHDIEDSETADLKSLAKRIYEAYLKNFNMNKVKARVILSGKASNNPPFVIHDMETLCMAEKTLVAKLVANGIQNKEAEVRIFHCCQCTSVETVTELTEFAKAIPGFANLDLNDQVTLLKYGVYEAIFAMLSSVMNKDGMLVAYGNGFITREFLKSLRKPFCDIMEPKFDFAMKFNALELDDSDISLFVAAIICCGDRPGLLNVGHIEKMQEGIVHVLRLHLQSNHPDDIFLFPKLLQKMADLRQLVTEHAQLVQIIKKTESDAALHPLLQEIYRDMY
Hepatocyte nuclear factor 6 (Homo sapiens), sequence (Q9UBC0 whole entry, looked up, the tested form may be a part): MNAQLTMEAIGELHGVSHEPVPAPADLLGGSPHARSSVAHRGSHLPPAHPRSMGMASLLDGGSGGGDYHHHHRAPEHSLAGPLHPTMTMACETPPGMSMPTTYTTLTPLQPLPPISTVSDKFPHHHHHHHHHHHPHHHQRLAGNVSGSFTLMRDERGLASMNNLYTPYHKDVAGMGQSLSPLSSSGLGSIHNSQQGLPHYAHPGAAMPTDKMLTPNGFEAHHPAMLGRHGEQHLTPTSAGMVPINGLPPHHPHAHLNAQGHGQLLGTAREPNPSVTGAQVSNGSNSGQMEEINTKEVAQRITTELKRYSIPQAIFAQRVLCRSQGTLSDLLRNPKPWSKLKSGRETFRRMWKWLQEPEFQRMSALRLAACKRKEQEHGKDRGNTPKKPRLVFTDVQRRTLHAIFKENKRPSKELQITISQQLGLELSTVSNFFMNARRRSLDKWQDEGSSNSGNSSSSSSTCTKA
Retinoic acid receptor RXR-alpha (Homo sapiens), sequence (P19793 whole entry, looked up, the tested form may be a part): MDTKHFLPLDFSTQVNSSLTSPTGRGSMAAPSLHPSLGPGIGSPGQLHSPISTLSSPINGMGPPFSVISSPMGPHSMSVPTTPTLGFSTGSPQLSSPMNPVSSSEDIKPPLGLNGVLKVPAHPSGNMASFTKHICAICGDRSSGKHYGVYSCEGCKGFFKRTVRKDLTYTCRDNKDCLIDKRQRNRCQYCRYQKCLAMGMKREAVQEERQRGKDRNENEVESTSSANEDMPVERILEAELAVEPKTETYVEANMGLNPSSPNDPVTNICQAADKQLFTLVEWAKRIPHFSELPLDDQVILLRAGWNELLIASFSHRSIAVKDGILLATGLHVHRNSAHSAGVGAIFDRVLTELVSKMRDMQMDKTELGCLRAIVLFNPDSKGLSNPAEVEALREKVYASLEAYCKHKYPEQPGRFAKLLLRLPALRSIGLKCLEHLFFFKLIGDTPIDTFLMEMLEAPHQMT

One may read the AC50 as the midpoint of the concentration-response curve, whichever way the signal moves. Consider `O=[N+]([O-])c1cc(S(=O)(=O)Nc2ccccc2)ccc1Nc1ccccc1`, for which the half-maximal activity concentration (AC50) was 26 µM (active) and 17.8 µM (active) in [1]; 26.6 µM (active) and 25.5 µM (active) in assay [3]; 24 µM (active) and 30.5 µM (active) in [4]; 27.8 µM (active) and 20 µM (active) in [5]; 30.3 µM (active) and 30.8 µM (active) in assay [7]; 30.5 µM (active) and 31 µM (active) in assay [8]. For the same molecule, the AC50 in assay [9] was 27.5 µM (active) and 31.7 µM (active); in assay [10] it was 31 µM (active) and 34.2 µM (active); in [11], 24.7 µM (active) and 27.1 µM (active); in assay [12], 34 µM (active) and 29.7 µM (active); in assay [13], 9.74 µM (active); in the assay with CD69, CD69 (gene 969) it was 22 µM (active) and 18 µM (active). For the same molecule, the result in [2], in [6] and in [13] was inactive.
Turning to `OC(C(F)(F)F)(C(F)(F)F)C(O)(C(F)(F)F)C(F)(F)F`, the AC50 in assay [1] is 13.8 µM (active) and 10.7 µM (active); in [2], 38.6 µM (active) and 42.1 µM (active); in assay [3], 22.3 µM (active) and 27.4 µM (active); in [4], 31.6 µM (active) and 31.3 µM (active); in [5] it was 21.5 µM (active) and 10.1 µM (active); in [6] it was 43.7 µM (active) and 50.9 µM (active). Moreover, the half-maximal activity concentration (AC50) in assay [7] was 30 µM (active) and 27.7 µM (active); in [8] it was 27.5 µM (active) and 26 µM (active); in assay [9] it was 48 µM (active) and 48.9 µM (active); in assay [10], 54.8 µM (active) and 54.6 µM (active); in assay [11], 13.9 µM (active) and 12.5 µM (active); in [12], 17 µM (active) and 16 µM (active). Also, the AC50 is 22 µM (active) and 21.7 µM (active) in [13]; 18.5 µM (active) and 17.7 µM (active) with CD69, CD69 (gene 969).
For `O=C(O)/C=C/C(=O)O`, the result in assay [14], in assay [15], in assay [16] and in assay [17] was inactive.
In the case of `CC(C)CC(=O)CC(C)C`, the outcome in [18], in assay [15], in assay [16] and in assay [19] was inactive.
`COc1ccccc1Oc1c(NS(=O)(=O)c2ccc(C(C)(C)C)cc2)nc(-c2ncccn2)nc1OCCO`: the outcome in assay [1], in [2], in assay [4], in assay [5], in assay [6] and in [7] was inactive. For the same molecule, the outcome in [8], in [9], in assay [10], in assay [11], in assay [12] and in assay [13] was inactive. Moreover, the result in the assay with CD69, CD69 (gene 969) was inactive. Moreover, the AC50 in assay [3] was 7.97 µM (active) and 11.3 µM (active).
On to `CCCCCCOC(=O)CCCCCCCC(=O)OCCCCCC`, for which the molecule was called inactive in assay [18], in assay [14], in assay [15], in [16] and in assay [17].
Consider `Oc1ccc(Oc2ccccc2)cc1`, for which the result in [18], in [16], in assay [17] and in assay [19] was inactive. Further, the AC50 in assay [15] was 38.4 µM (active).
Regarding `CCCC[N+]1(C)CCCC1`, the call in [18], in assay [14], in [16], in assay [17] and in assay [19] was inactive.
